Test results: ChEMBL document CHEMBL3988442, “University of Dundee, Small-Polar-MMV Screening Library” (2021)

What was measured:
[1] = biological target: T1, Aspartate--tRNA(Asp/Asn) ligase (Mycobacterium tuberculosis (strain ATCC 25618 / H37Rv)) (UniProt P9WFW3); test: Assay for Asp RNA synthetase-1 from Mycobacterium tuberculosis; format: functional; design: scale not given: direction of the effect not stated beside the values; settings: 30 µM; note: in the data most compounds retested in dose-response had high values
T1 sequence (whole entry): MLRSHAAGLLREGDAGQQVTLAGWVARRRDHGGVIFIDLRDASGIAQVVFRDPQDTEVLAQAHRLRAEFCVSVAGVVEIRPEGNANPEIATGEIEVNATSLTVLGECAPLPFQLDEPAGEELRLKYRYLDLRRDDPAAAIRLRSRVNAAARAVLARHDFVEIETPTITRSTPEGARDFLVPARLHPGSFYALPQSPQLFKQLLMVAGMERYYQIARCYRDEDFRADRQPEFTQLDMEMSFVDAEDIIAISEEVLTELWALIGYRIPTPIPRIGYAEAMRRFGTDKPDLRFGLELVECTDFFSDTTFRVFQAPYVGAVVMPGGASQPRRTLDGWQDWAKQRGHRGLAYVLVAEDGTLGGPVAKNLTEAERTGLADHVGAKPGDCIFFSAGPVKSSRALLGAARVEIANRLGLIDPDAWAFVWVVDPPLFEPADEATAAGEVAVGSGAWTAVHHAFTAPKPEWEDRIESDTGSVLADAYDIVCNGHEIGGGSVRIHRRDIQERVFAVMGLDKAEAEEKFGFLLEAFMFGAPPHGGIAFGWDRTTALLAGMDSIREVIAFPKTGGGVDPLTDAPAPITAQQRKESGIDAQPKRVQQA

[2] = biological target: Shiga toxin 2 (Escherichia coli O157:H7) (UniProt P09385+P09386); test: E. coli 0.157:H7 Shiga Toxin SOP - stx2 screening assay; format: functional; design: scale not given: direction of the effect not stated beside the values; settings: 30 µM

Structure (SMILES) | Percent Effect [1] | Percent Effect [2]
Cc1cc(C[C@@H]2COC[C@H]2NCc2ccccc2C(F)(F)F)on1 | 2.34% | -7.33%
CN(C)CCN1CCC2(CCN(C(=O)c3ccc(F)cc3)CC2)C1=O | 2.84% | -5.38%
CCn1cc(NC(=O)NCC2(N3CCOCC3)CCSC2)cn1 (configuration not stated) | 1.79% | -20%
COc1ccc2c(c1)OCC(CNC(=O)c1ccc(=O)n(C)c1)C2 (configuration not stated) | -0.474% | 0.424%
CC(=O)N(Cc1noc(C2CC2)n1)C1CCN(Cc2nccn2C)C1 (configuration not stated) | -4.37% | 12.9%
COCc1n[nH]/c(=N/C(=O)COc2cnc(C)cc2O)s1 | -2.13% | -48.9%
CN(C(=O)C1CCCCC1)[C@@H]1CCC[C@@H](N2CCOCC2)[C@@H]1O | 0.61% | -11.6%
Cc1ccc(CC(=O)N2CCc3nnc(N(C)C)cc3C2)cn1 | 0.322% | -40.7%
CN(Cc1cccc(Cl)c1)S(=O)(=O)N1CCOCC1 | 2.4% | 7.77%
O=C(Cc1cccs1)N1C[C@@H]2COC[C@]2(COc2cccnc2)C1 | -6.32% | -1.18%
CCN(CC1CCOC1)C(=O)c1ccccc1NS(=O)(=O)CC (configuration not stated) | -4.47% | 33.3%
Cc1nn2cccnc2c1C(=O)N1CCCC(Nc2ccccc2)C1 (configuration not stated) | 1.98% | 8.26%
COc1cc(C)nc(N2CCN(C(=O)CCc3nccs3)CC2)n1 | 2.87% | -3.5%
Cc1cc(-c2cnn(CCNC(=O)C3CC3)c2C2CC2)on1 | 0.838% | 64.1%
CCN(C(=O)CS(=O)(=O)Cc1cc(Cl)c2c(c1)OCCCO2)C1CC1 | -0.343% | 4.47%
CCN(Cc1cccc2c1OCO2)C(=O)C(C)c1cccnc1 (configuration not stated) | 1.18% | -4.53%
